Assay results reported in PubChem BioAssay (NCI).
This is part of a sample that, as a whole, favours compounds with a hit. Of some 79,000 tested, about 15% had one in any assay. A number with no mark means an inactive call. Activity calls are given as the source filed them. Cut-off read from the data, not from the text of the source: active = growth inhibition above about 70%; inactive = the rest.

Assay: NCI Yeast Anticancer Drug Screen. Data for the mlh1 rad18 strain (AID 175)
Conditions: S. cerevisiae mlh1 rad18 strain growth inhibition; at 5.0 µM (retest, dose inferred, filed as 0.5); active compounds read high
Method in brief: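 A repair-deficient yeast strain is exposed to test compound, and growth is scored relative to vehicle-treated controls.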

Q: With `NC1=NC2=C(CCCC2)C(c2cccs2)S1` (stereo not drawn) as the compound, how does the growth inhibition read?
A: 61%

Q: With `CCC(C)(C)NCCCCCNc1cc(OC)cc2cccnc12` as the compound, how does the growth inhibition read?
A: 2%

Q: For `C/C(=N\NC(=S)Nc1ccc([N+](=O)[O-])cc1)c1nc2ncccc2[nH]1`, which growth inhibition is on record?
A: 4%

Q: Which growth inhibition does the source give for `COC(=O)c1ccc(SCC(=O)c2ccc([N+](=O)[O-])o2)cc1` here?
A: 2%

Q: For `CCCCCCCCCCCC(=O)OCCOP(=O)(OCC)OCC`, which growth inhibition is on record?
A: -1%

Q: With `COc1cccc2c1S(=O)(=O)C(c1ccccc1)=CC2=O` as the compound, how does the growth inhibition read?
A: 69%

Q: With `CC(C)(C)c1ccc(-n2c3nc(=O)n(-c4ccccc4C(F)(F)F)c(=O)c-3cc3ccccc32)cc1` as the compound, how does the growth inhibition read?
A: 15%

Q: Which growth inhibition does the source give for `CCOC(=O)c1cc(C)ccc1-c1ccc(C)cc1C(=O)OCC` here?
A: 2%

Q: Which growth inhibition does the source give for `NC(=O)C1C(=O)c2cccc3c2C1(Br)C(Br)CCC3` (stereo not drawn) here?
A: 12%

Q: For `COC(=O)/C(=C/C=C(c1ccccc1)c1ccccc1)N(C(C)=O)C(C)=O`, which growth inhibition is on record?
A: -3%

Q: With `Cc1ccc(C2COc3cc(O)c(O)cc3C2)cc1` (stereo not drawn) as the compound, how does the growth inhibition read?
A: 51%

Q: Which growth inhibition does the source give for `COc1cc(C2=NCCO2)cc(OC)c1OC` here?
A: -196%

Q: Which growth inhibition does the source give for `O=C1c2cccc3cc([N+](=O)[O-])cc(c23)C(=O)N1O` here?
A: 31%

Q: Which growth inhibition does the source give for `CCOc1ccccc1C(=O)Oc1cccc(C)c1` here?
A: -19%

Q: For `CCNc1cc(N)[n+](CC)c2n[nH]c(/N=C/c3cc(Cl)cc(Cl)c3O)c12`, which growth inhibition is on record?
A: 37%

Q: With `CC(=O)OC1=Cc2ccccc2C(c2ccccc2)c2ccccc21` (stereo not drawn) as the compound, how does the growth inhibition read?
A: 11%

Q: With `CCOC(=O)c1[nH]c(Br)c(-c2ccc(OC)c(OC)c2)c1Br` as the compound, how does the growth inhibition read?
A: 8%

Q: For `C#C[C@]1(OC(C)=O)CC[C@H]2[C@@H]3CCC4=CC(=O)CC[C@@H]4[C@H]3CC[C@@]21C`, which growth inhibition is on record?
A: 3%

Q: Which growth inhibition does the source give for `COc1ccc(CC2=CC(=O)C(=O)C=C2C)cc1` here?
A: 14%

Q: With `O=C(O)CCC/C(=N\Nc1ccccc1)C(=O)O` as the compound, how does the growth inhibition read?
A: 7%

Q: Which growth inhibition does the source give for `S=c1[nH]c2ccc(Br)cc2c(=S)n1-c1ccccc1` here?
A: -29%

Q: With `CC1(C)OC2C(COC(c3ccccc3)(c3ccccc3)c3ccccc3)OC(n3cnc4c(N)ncnc43)C2O1` (stereo not drawn) as the compound, how does the growth inhibition read?
A: 32%

Q: For `O=[N+]([O-])c1cnc(F)c(Br)c1`, which growth inhibition is on record?
A: 99% (active)

Q: With `C=C(C#N)C(=O)OCC(CC)CC.C=C(C#N)C(=O)OCC(CC)CC.CS(C)=O.CS(C)=O.Nc1c(N=Nc2ccc(-c3ccc(N=Nc4cc(S(=O)(=O)[O-])c5ccccc5c4N)cc3)cc2)cc(S(=O)(=O)[O-])c2ccccc12.[Pt+2]` as the compound, how does the growth inhibition read?
A: -6%

Q: Which growth inhibition does the source give for `CCCCCCCCCCS(=O)(=O)Nc1ccc(C(=O)NN)cc1` here?
A: 69%

Q: Which growth inhibition does the source give for `COC(=O)c1ccc(C)cc1CC1Cc2cc(C)ccc2C1=O` (stereo not drawn) here?
A: -12%

Q: With `CCCCCOCC(=O)OC` as the compound, how does the growth inhibition read?
A: 2%

Q: Which growth inhibition does the source give for `COc1ccc(C2c3cc4c(cc3OC(N3CCOCC3)C2C)OCO4)c(OC)c1` (stereo not drawn) here?
A: -26%

Q: For `COC1/C=C\OC2(C)Oc3c(C)c(O)c4c(c3C2=O)C2=NC(C)(C)N(c3ccccc3)C2=C(NC(=O)/C(C)=C\C=C\C(C)C(O)C(C)C(O)C(C)C(OC(C)=O)C1C)C4=O` (stereo not drawn), which growth inhibition is on record?
A: -2%

Q: For `C/C(=C/C(=O)N1c2ccccc2CC1c1c[nH]c2ccccc12)C(=O)O` (stereo not drawn), which growth inhibition is on record?
A: -2%

Q: For `CSc1nc(C)c(C(=O)CCN2CCOCC2)s1`, which growth inhibition is on record?
A: -5%

Q: For `Cn1c(=S)c2[nH]c(=S)[nH]c2n(C)c1=O`, which growth inhibition is on record?
A: 92% (active)

Q: Which growth inhibition does the source give for `CC(C)CCC(C)(C)c1cc(O)ccc1O` here?
A: 35%

Q: With `CCc1c(-c2ccccc2)c(CN2CCCCC2)c2ccccn12` as the compound, how does the growth inhibition read?
A: -12%

Q: With `Clc1ccc(CN2COc3c(ccc4cccnc34)C2)c(Cl)c1` as the compound, how does the growth inhibition read?
A: 3%

Q: Which growth inhibition does the source give for `Cc1[nH]c2ccccc2c1/C=C1/CCCCCCC1=O` here?
A: -7%

Q: With `CCOC(=O)c1ccc(NC(=O)O/N=C(/Cl)CC)cc1` as the compound, how does the growth inhibition read?
A: 8%

Q: For `COC1OC(COC(=O)c2ccccc2)CC1F` (stereo not drawn), which growth inhibition is on record?
A: 18%
